Measured values taken from PubChem BioAssay (Tox21).
Several values for one entry are separate records, joined by “and”; a condition that tells them apart may be missing. Equal entries are not always repeated. Results filed as inconclusive are left out. More than one record can exist for a structure, and the calls need not agree. Activity calls are given as the source filed them. Unless noted, the call rests on the fitted dose curve; in most records, active means well fitted curve in the direction sought with a large enough effect in the repeat runs; inconclusive means weak or mixed curves; inactive means no such curve, though single readings can be large; an effect the other way counts as inactive or inconclusive.

Key:
[1] = Human pregnane X receptor (PXR) small molecule agonists, qHTS cell viability counter screen (AID 1346977); further: on the % scale 0 is the no-effect control and ±100 the full control effect; nearly all actives have a fitted effect of over 50% in size
In short: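 Fluorescence read-out (CellTiter-Fluor) of viability in PXR-Luc HepG2 cells, multiplexed with the luciferase agonist read. Compounds in DMSO added after 5hr plating; 24hr total exposure at 37C, 5% CO2.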

[2] = Caspase-3/7 induction in HepG2 cells by small molecules, qHTS assay (AID 1346978); further: on the % scale 0 is the no-effect control and ±100 the full control effect; nearly all actives have a fitted effect of over 15% in size
In short: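 Wild-type HepG2 cells, 2,000/well, settled 5 hr at 37 C and 5% CO2, then compound-treated for 17 hr; caspase-3/7 activity read by luminescent Caspase-Glo 3/7 after 30 min at room temperature.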

[3] = Caspase-3/7 induction in CHO-K1 cells by small molecules, qHTS assay (AID 1346980); further: on the % scale 0 is the no-effect control and ±100 the full control effect; nearly all actives have a fitted effect of over 15% in size
In short: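 Wild-type CHO-K1 cells exposed to compounds for 17hr at 37 C, 5% CO2. Caspase-3/7 activity then measured by Caspase-Glo 3/7 luminescence after 30min at room temperature.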

[4] = Caspase-3/7 induction in HepG2 cells by small molecules, qHTS cell viability counter screen (AID 1346981); further: series mostly up to about 92 µM; on the % scale 0 is the no-effect control and ±100 the full control effect; nearly all actives have a fitted effect of over 30% in size
In short: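 Wild-type HepG2 cells, 2,000/well, settled 5 hr at 37 C, 5% CO2 before compound addition. Viability read by CellTiter-Fluor fluorescence, reagent added after 16 hr compound exposure, then 1 hr at 37C, in the same wells as the caspase read.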

[5] = Caspase-3/7 induction in CHO-K1 cells by small molecules, qHTS cell viability counter screen (AID 1346979); further: nearly all actives have a fitted effect of over 35% in size; further: potency means the concentration at half of the fitted maximal effect
In short: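 CHO-K1 wt, 1,500 cells/well; 5hr pre-incubation 37C/5% CO2; compound pin transfer (DMSO); 16hr exposure; CellTiter-Fluor added, 1hr, fluorescence read.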

[6] = molecular target: Nuclear receptor subfamily 1 group I member 2 (Homo sapiens) (UniProt O75469); assay: Human pregnane X receptor (PXR) small molecule agonists, qHTS assay (AID 1346982); further: nearly all actives have a fitted effect of over 35% in size; further: potency means the concentration at half of the fitted maximal effect; on activation: on the % scale 0 is the no-effect control and ±100 the full control effect
Nuclear receptor subfamily 1 group I member 2 (Homo sapiens), sequence (O75469 whole entry, looked up): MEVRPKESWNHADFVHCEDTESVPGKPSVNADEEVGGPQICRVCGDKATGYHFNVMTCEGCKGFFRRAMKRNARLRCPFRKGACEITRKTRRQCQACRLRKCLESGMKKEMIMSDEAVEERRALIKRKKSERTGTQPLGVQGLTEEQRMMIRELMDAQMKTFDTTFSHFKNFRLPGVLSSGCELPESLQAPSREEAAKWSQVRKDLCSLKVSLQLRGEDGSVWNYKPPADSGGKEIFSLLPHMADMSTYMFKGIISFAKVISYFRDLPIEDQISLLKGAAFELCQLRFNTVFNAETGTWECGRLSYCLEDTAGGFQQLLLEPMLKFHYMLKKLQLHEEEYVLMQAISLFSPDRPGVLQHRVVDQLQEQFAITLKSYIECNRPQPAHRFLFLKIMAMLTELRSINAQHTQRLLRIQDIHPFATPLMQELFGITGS
In short: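 PXR-Luc HepG2 reporter cells (CYP3A4-driven luciferase) in 5% charcoal-stripped FBS medium, plated 5 h before compound addition, then treated 24 h at 37C. Luciferase read by ONE-Glo luminescence after 30 min at room temperature.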

[7] = molecular target: Nuclear receptor subfamily 1 group I member 2 (Rattus norvegicus) (UniProt Q9R1A7); assay: Rat pregnane X receptor (rPXR) activation by small molecules, qHTS assay (AID 1346983); settings: rPXR luciferase reporter cells, One-Glo luminescence, 24 h; max activation: stronger effect = higher value; further: on the % scale 0 is the no-effect control and ±100 the full control effect; nearly all actives have a fitted effect of over 20% in size
Nuclear receptor subfamily 1 group I member 2 (Rattus norvegicus), sequence (Q9R1A7 whole entry, looked up): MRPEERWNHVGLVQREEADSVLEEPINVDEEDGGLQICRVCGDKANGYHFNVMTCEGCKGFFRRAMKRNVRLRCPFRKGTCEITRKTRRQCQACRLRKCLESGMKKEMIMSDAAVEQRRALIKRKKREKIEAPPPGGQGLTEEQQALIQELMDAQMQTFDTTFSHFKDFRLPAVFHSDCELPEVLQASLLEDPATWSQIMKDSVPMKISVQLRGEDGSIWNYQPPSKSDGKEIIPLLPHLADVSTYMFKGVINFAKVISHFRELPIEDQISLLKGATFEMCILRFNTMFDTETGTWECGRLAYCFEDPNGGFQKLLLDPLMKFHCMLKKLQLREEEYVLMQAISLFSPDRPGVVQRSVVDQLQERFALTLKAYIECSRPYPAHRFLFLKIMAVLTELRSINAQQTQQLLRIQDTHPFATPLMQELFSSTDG
In short: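 Cell-based rPXR activation assay: rPXR cells, 2,000 per well, rested 5hr at 37 C, then exposed to compounds in DMSO for 24 hr at 37 C. Luciferase activity read by One-Glo luminescence after 30 min at room temperature.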

[8] = molecular target: Nuclear receptor subfamily 1 group I member 2 (Homo sapiens) (UniProt O75469); assay: CYP3A4 induction through human pregnane X receptor (PXR) by small molecules, qHTS assay (AID 1346984); further: on the % scale 0 is the no-effect control and ±100 the full control effect; nearly all actives have a fitted effect of over 40% in size
In short: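 DPX-2 HepG2 cells carrying a PXR response element and CYP3A4-promoter luciferase construct, treated with compounds 24 hr at 37C. Then P450-Glo CYP3A4 Luciferin-IPA substrate (3uM final) for 3 hr at 37C, One-Glo added, luminescence read.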

[9] = molecular target: Nuclear receptor subfamily 1 group I member 2 (Homo sapiens) (UniProt O75469); assay: Human pregnane X receptor (PXR) activation by small molecules, qHTS assay (AID 1346985); further: nearly all actives have a fitted effect of over 40% in size; further: potency means the concentration at half of the fitted maximal effect; on activation: on the % scale 0 is the no-effect control and ±100 the full control effect
In short: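 DPX-2 cells (HepG2 co-transfected with a PXR response element and a CYP3A4-promoter luciferase construct) were seeded at 2,000 per well, rested 5 hr at 37C, then exposed to DMSO-dissolved compounds for 24 hr. Activation was read as luciferase luminescence.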

[10] = molecular target: Thyrotropin-releasing hormone receptor (Homo sapiens) (UniProt P34981); assay: qHTS assay to identify small molecule agonists of the thyrotropin-releasing hormone receptor (TRHR) signaling pathway (AID 1346891; calls by dose curve; further: potency means the concentration at half of the fitted maximal effect)
Thyrotropin-releasing hormone receptor (Homo sapiens), sequence (P34981 whole entry, looked up): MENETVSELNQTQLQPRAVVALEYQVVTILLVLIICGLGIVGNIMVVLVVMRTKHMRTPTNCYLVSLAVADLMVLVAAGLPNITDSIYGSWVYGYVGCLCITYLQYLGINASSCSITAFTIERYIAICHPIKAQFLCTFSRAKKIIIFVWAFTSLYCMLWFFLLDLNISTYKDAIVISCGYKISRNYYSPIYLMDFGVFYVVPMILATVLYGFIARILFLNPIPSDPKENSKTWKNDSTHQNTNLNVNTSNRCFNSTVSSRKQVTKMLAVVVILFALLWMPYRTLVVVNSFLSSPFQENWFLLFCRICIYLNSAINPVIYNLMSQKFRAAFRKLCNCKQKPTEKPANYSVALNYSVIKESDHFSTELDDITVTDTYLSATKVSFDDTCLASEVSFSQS
In short: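 HEK293/TRHR cells, 1500 per well, 18 h 37 °C; Ca dye 2 h 37 °C; pin-tool compound addition (agonist mode); kinetic fluorescence 3 min, 1 s reads; 15 concentrations, triplicate.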

CC(C)=CCC/C(C)=C\CO
inactive: Potency [1] | Potency [2] | Potency [3] | Potency [4]

CCCCC(CC)COC(=O)c1ccc(N(C)C)cc1 (centres undefined)
inactive: Potency [1] | Potency [2] | Potency [5] | Potency [3] | Potency [4] | max activation [7] -1.01% | Potency [8] | Potency [9]
inactive and 54.5 µM (active): Potency [6]

Nc1ccc(Cl)cc1Cl
inactive: Potency [1] | Potency [2] | Potency [5] | Potency [3] | Potency [4] | Potency [6]

CC(C)OB(OC(C)C)OC(C)C
inactive: Potency [2] | Potency [5] | Potency [3] | Potency [4] | Potency [6]

Clc1nc(Cl)c(Cl)c(Cl)c1Cl
inactive: Potency [1] | Potency [2] | Potency [5] | Potency [3] | Potency [4] | Potency [6]

O=[N+]([O-])c1ccc2c(c1)Cc1ccccc1-2
active: Potency [6] 48.5 µM and 54.5 µM
inactive: Potency [2] | Potency [3] | Potency [4]

O=S(=O)(O)c1ccc(O)cc1
inactive: Potency [1] | Potency [2] | Potency [5] | Potency [3] | Potency [4] | Potency [6] | max activation [7] -1.73% | Potency [8] | Potency [9]

C=C(C)C1CC=C(C)CC1 (centres undefined)
inactive: Potency [1] | Potency [2] | Potency [3] | Potency [4] | Potency [6] | max activation [7] -4.17% | Potency [8] | Potency [9]

CN(C)CCN(Cc1cccs1)c1ccccn1
inactive: Potency [1] | Potency [2] | Potency [3] | Potency [4] | max activation [7] -1.17% | Potency [8] | Potency [9]
20 µM (active) and inactive: Potency [6]

O=C(Nc1ccc([N+](=O)[O-])cc1Cl)c1cc(Cl)ccc1O
inactive: Potency [2] | Potency [3]
active: Potency [5] 2.17 µM and 2.59 µM | Potency [6] 686 nM and 291 nM

COc1ccccc1/C=C/C=O
inactive: Potency [2] | Potency [3] | Potency [4]

CCOC(=O)C(C#N)=C(c1ccccc1)c1ccccc1
inactive: Potency [1] | Potency [2] | Potency [5] | Potency [3] | Potency [4]
active: Potency [6] 24.3 µM and 11.9 µM | Potency [9] 12.6 µM

O=C=Nc1ccc(Cc2ccc(N=C=O)cc2)cc1
inactive: Potency [1] | Potency [2] | Potency [5] | Potency [3] | Potency [4]

CCC(C)CO (centres undefined)
inactive: Potency [1] | Potency [2] | Potency [3] | Potency [4] | Potency [6]

Cc1cc2nc3c(=O)[nH]c(=O)nc-3n(C[C@H](O)[C@H](O)[C@H](O)CO)c2cc1C
30.3 µM (active) and inactive: Potency [6]
inactive: Potency [2] | Potency [3] | max activation [7] -0.456% | Potency [9]
active: Potency [10] 10.9 µM and 6.42 µM and 6.57 µM

Cc1ncc[nH]1
inactive: Potency [1] | Potency [2] | Potency [3] | Potency [4] | max activation [7] 1.32%

CCCCOCCOCCO
inactive: Potency [1] | Potency [2] | Potency [3] | Potency [4] | Potency [6]
